Common to all, as to assay: NCI-60 one-dose screen, 48 h (100 = growth as untreated, 0 = no growth, -100 = all killed)
What all share (conditions): 10 µM unless noted

Test [1] has as its system HCT-15 colon.
Test [2] deals with HT29 colon.
Test [3] concerns SNB-75 CNS.
Test [4] has as its system SNB-19 CNS.
Test [5] concerns U251 CNS.
In test [6] the test system is PC-3 prostate.
The subject of test [7] is LOX IMVI melanoma.
The test system of test [8] is SK-MEL-28 melanoma.
Test [9] concerns UACC-62 melanoma.
For test [10], the system named is SK-MEL-5 melanoma.

Compounds without any hit were thinned out: in the full panel of roughly 83,000, 20% have a hit.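 Cell lines were cultured in 96-well plates, exposed to a single compound concentration, and assessed for percent growth 48 hours later.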 Unmarked numbers belong to inactive results. Active and inactive are the calls of the source. The calls were made as follows: active = growth percent below 10; inactive = the rest.

27 compounds from PubChem BioAssay (NCI) can be followed below.

As to `COc1ccc(-c2nc(SCC(=O)Nc3ccc(C(C)=O)cc3)[nH]c(=O)c2C#N)cc1`, the growth is 103% in test [1]; 101% in test [2]; 88.3% in [3]; 96.5% in test [4]; 89.4% in test [5]; 88% in test [6]. Also, the growth in [7] was 96.2%; in test [8], 101%.

As for `CN1CCN(CC#CCn2c3c(c4ccccc42)C[C@]2(C)[C@H]4CC[C@@H]5[C@H]6[C@H]7OC(=O)[C@@]6(CCC7(C)C)CC[C@@]5(C)[C@]4(C)CC[C@H]2C3(C)C)CC1`, the growth is 38.1% in test [1]; 30.4% in [2]; 113% in test [3]; 87.6% in [4]; 25% in [5]; 58.5% in [6]. The growth in test [9] was 99.5%; in [8], 106%.

`O=C(CI)Nc1ccc(O)c2ccccc12`: the growth was -10.1% (active) in [1]; 0.99% (active) in test [2]; 54.2% in [3]; 46.1% in test [4]; 43.3% in test [6]; -47.7% (active) in [10]. The growth in test [9] was -58.7% (active); in test [7], -60.6% (active); in test [8], 41.5%.

For the compound `C/C(=C(/c1ccccc1)c1ccc(N2C(=O)c3cccc4c(NCc5ccccc5)ccc(c34)C2=O)cc1)c1ccccc1`, the growth is 103% in test [1]; 112% in test [2]; 94.6% in test [3]; 96.8% in test [4]; 99.5% in test [5]; 82.1% in test [6]. Also, the growth is 80.3% in [9] and 107% in [8].

`Cc1cccc(C)c1NC(=O)CSC(=S)N1CCCCC1`: the growth in test [1] was 105%; in test [2], 103%; in test [3] it was 96%; in test [4] it was 111%; in test [5] it was 105%; in [6] it was 97.6%. Besides, the growth in test [7] is 98.2%; in test [8], 105%.

`O=c1[nH]c(=S)[nH]c2nc[nH]c12`: the growth in test [1] is 99.5%; in test [2], 103%; in test [3], 84.6%; in test [4] it was 107%; in test [5], 105%; in test [6], 96.9%. The growth in [9] was 97.6%; in test [8] it was 110%.

As for `COC(=O)[C@]12CC[C@@H](C)[C@H](C)[C@@H]1C1=CC[C@@H]3[C@@]4(C)C[C@@H](OC(C)=O)[C@H](O)[C@@](C)(CO)[C@@H]4[C@H](O)C[C@@]3(C)[C@]1(C)CC2`, the growth is -94.5% (active) in test [1]; -95.4% (active) in test [2]; -83.1% (active) in test [3]; -71.7% (active) in [4]; -84.1% (active) in test [5]; -100% (active) in test [6]. Besides, the growth in test [7] was -100% (active); in [8], -86% (active).

Regarding `Clc1cc(Cl)cc(Nc2ccc3c(OCCCN4CCOCC4)cccc3n2)c1`, the growth in [1] was -46.4% (active); in [2] it was -64.5% (active); in test [3] it was 54.9%; in [4] it was 31.7%; in test [5] it was 29.1%; in test [6], 42%. For the same compound, the growth in test [9] is 14.7%; in test [7], -85.4% (active); in test [8], 65.6%.

For the compound `COc1ccc2nc(-c3c(-c4ccccc4)nc4ncccn34)[nH]c2c1`, the growth in [1] is 96.5%; in [2], 94.1%; in [3], 78.1%; in test [4], 101%; in test [5], 99.5%; in test [6], 97.3%. Moreover, the values for the growth in test [9] and in test [8] were 95.3% and 91.5%, respectively.

Regarding `COc1ccc2c(c1)c(-c1nc(-c3c[nH]c4ncccc34)cs1)cn2C`, the growth was 51.6% in test [1]; 55.6% in [2]; 76.1% in test [3]; 92.7% in [4]; 75.3% in [5]; 61.1% in test [6]. Besides, the growth in test [9] was 67.6%; in [8], 87.9%.

Take `Nc1c(Cl)cc(N=Nc2ccccc2)cc1Cl`: the growth is 93% in test [1]; 100% in test [2]; 74% in test [3]; 100% in test [4]; 94.5% in [5]; 96.2% in test [6]. The values for the growth in [9] and in test [8] were 57.5% and 106%, respectively.

With `Cc1cc(Cl)nc(N(CCNc2ccnc3cc(Cl)ccc23)Cc2ccco2)n1`, the growth in [1] was 35.7%; in [2], 30.3%; in [3], 81.5%; in test [4], 37.9%; in [5], 17.9%; in test [6], 34.1%. Further, the growth is 22.5% in test [7] and 3.02% (active) in [8].

With `COC(=O)[C@]12CC[C@@H](C(C)=O)[C@@H]1[C@H]1CC[C@@H]3[C@@]4(C)C/C(=C/c5cccnc5)C(=O)C(C)(C)[C@@H]4CC[C@@]3(C)[C@]1(C)CC2`, the growth is 23.2% in test [1]; 16.5% in test [2]; 110% in test [3]; 67.7% in test [4]; 56.6% in [5]; 24.4% in test [6]. Besides, the growth was 34.5% in [9] and 31.5% in [8].

As to `CC(Cc1ccco1)C(=O)NC(N)=O` (stereo not drawn), the growth was 99.3% in test [1]; 102% in [2]; 91.8% in test [3]; 105% in [4]; 108% in [5]; 98.4% in [6]. Also, the growth in test [7] was 97.4%; in test [8], 105%.

In the case of `N#C/C(=C\c1ccc(-c2ccc(Br)cc2)o1)c1nc(-c2cccs2)cs1`, the growth was 98.8% in test [1]; 105% in test [2]; 97% in test [3]; 95.1% in test [4]; 99.3% in [5]; 95.9% in test [6]. Further, the growth was 86.2% in [9] and 99.1% in test [8].

In the case of `CN1CCN(CCOc2ccc(-c3cnc4c(-c5ccccc5F)cnn4c3)cc2)CC1`, the growth in [1] is 3.14% (active); in test [2], -38% (active); in test [3], 120%; in test [4], 69.1%; in [5], 2.35% (active); in test [6] it was 32.4%. Further, the values for the growth in test [9] and in test [8] were -10.7% (active) and 59.5%, respectively.

Turning to `O=C1C(Cl)=C(Nc2ccc(S(=O)(=O)c3ccc(NC4=C(Cl)C(=O)c5ccccc5C4=O)cc3)cc2)C(=O)c2ccccc21`, the growth in test [1] is 0.496% (active); in [2], 32.6%; in [3], 57.7%; in test [4] it was 44.8%; in [5], 5.68% (active); in test [6], 15.8%. Further, the growth is 12.5% in test [9] and 14.2% in [8].

As to `Cn1cc(-c2nc(-c3cn(C)c4ncccc34)cs2)c2ccccc21`, the growth in [1] was 20.4%; in test [2], 9.24% (active); in test [3], 20.9%; in test [4] it was 51.4%; in test [5], 31.8%; in [6], 53.6%. The growth was 33.2% in test [9] and 46.5% in test [8].

Regarding `Fc1ccc2c(c1)c(-c1nc(-c3c[nH]c4ncccc34)cs1)cn2CCCN1CCCCC1`, the growth in test [1] was -8.44% (active); in test [2], -38.4% (active); in test [3], 64%; in [4] it was 60.1%; in test [5], 24.9%; in [6], 47.9%. The results for the growth in [7] and in test [8] were 44% and -68.3% (active), respectively.

Turning to `COc1cccc(-c2nn(-c3ccccc3)cc2-c2ccnc(NCCCNS(=O)(=O)c3ccc(Br)cc3)c2)c1`, the growth in [1] is 42.5%; in test [2], 9.65% (active); in test [3], 75.2%; in [4] it was 60.2%; in test [5], 40.2%; in [6], 26.4%. In addition, in test [7], the growth is 56.6%.

Take `c1ccc2[nH]c(-c3ccc(Nc4nc(N5CCCCC5)nc(N5CCOCC5)n4)cc3)nc2c1`: the growth in test [1] was -33.9% (active); in test [2] it was -28.2% (active); in test [3], -0.681% (active); in test [4] it was 10.4%; in test [5], 8.02% (active); in test [6], 12.4%. In addition, the growth in test [7] is -77.1% (active); in test [8], -30.2% (active).

With `CC(C)(C)c1nc(-c2ccc(O)c(O)c2)cs1`, the growth in test [1] was 36.3%; in test [2], 92.6%; in [3], 73.1%; in test [4], 72.1%; in test [5], 46.9%; in test [6], 54%. For the same compound, the growth in test [7] is 63.5%; in test [8], 87.8%.

With `COC(=O)[C@]12CC[C@@H](C(=O)/C=C/c3cccnc3)[C@@H]1[C@H]1CC[C@@H]3[C@@]4(C)C/C(=C/c5cccnc5)C(=O)C(C)(C)[C@@H]4CC[C@@]3(C)[C@]1(C)CC2`, the growth was -46.2% (active) in [1]; -45.5% (active) in [2]; -98.7% (active) in test [3]; -87.6% (active) in test [4]; -87.9% (active) in [5]; -14.1% (active) in test [6]. Moreover, the growth is -67.9% (active) in test [9] and -96.3% (active) in test [8].

For `COc1ccc(NC(=O)c2ccc3c(c2)nc(-c2cc4ccccc4[nH]c2=O)n3-c2cc(C(C)(C)C)[nH]n2)cc1`, the growth is 95.5% in test [1]; 106% in test [2]; 76.2% in [3]; 75.4% in [4]; 85.6% in [5]; 79.1% in [6]. The growth in test [9] was 85.6%; in test [8] it was 93.2%.

Take `CC1(C)C(=O)/C(=C\c2cccnc2)C[C@]2(C)[C@H]3CC[C@@H]4[C@@H](C(=O)/C=C/c5ccncc5)CC[C@@]4(C)[C@]3(C)CC[C@@H]12`: the growth in test [1] was -36% (active); in test [2], 9.87% (active); in [3] it was 62.6%; in test [4] it was 15.1%; in [5], -7.74% (active); in test [6], 19.5%. Besides, the growth in test [9] is -26.7% (active); in [8] it was 26.7%.

For the compound `COc1ccc2c(c1)C/C(=C\c1cc(-c3ccc4c(c3)OCO4)n[nH]1)C2=O`, the growth is 90.3% in [1]; 127% in [2]; 55.1% in [3]; 92.5% in test [4]; 94.8% in test [5]; 71.6% in test [6]. Besides, the results for the growth in [9] and in test [8] were 90.3% and 104%, respectively.

Consider `[B-][N+](CC)(CC)c1ccccc1`, for which the growth in test [1] is 100%; in test [2], 107%; in test [3], 84.1%; in test [4], 105%; in test [6], 99.4%; in [10], 104%. The figures for the growth in [9], in test [7] and in [8] were 111%, 109% and 99.7%, respectively.
